# Measured values published in PubChem BioAssay.
# A number with no mark means an inactive call. For some of these results: Potency and affinity values are given separately. This is one part of the list. A call without a number means that no potency is given here. Active and inactive are the calls of the source.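 Rule for the calls, unless noted: active = membrane potential signal rise above negative control mean plus 3 SD in both duplicates, also active in the earlier TRPC4 screen; inactive = the rest.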
# Tests used:
# [1] = test system: TRPC4 beta (transient receptor potential cation channel C4), mouse; experiment: TRPC4 cation channel opening, retest – cell-based, Fluo4 calcium, HEK293 TRPC4beta/mu-opioid, duplicates, 10 µM, confirmation (AID 2426;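 active = fluorescence ratio normalized to control raised more than 50% in primary screen plus both repeat runs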); conditions: Fluo4 calcium fluorescence, at 10 µM; hits give high values
# [2] = test system: transient receptor potential cation channel C4 beta (TRPC4), mouse; experiment: TRPC4 cation channel opening, second retest – cell-based, second round, Fluo4, HEK293 TRPC4beta/mu-opioid, 1 µM, confirmation (AID 2461;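 active = primary screen active and over 50% activation in each of two duplicate runs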); conditions: Fluo4 calcium fluorescence, at 1 µM; hits give high values
# [3] = test system: TRPC4 (transient receptor potential cation channel C4 beta), mouse; experiment: potentiation of DAMGO EC20 TRPC4 response – cell-based, second round, Fluo-4, HEK293 TRPC4beta/mu-opioid, 1 µM, confirmation (AID 2554;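 active = primary screen hit whose fluorescence ratio, in both repeats, exceeds the weak agonist control mean by 3 SD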); conditions: DAMGO EC20, Fluo-4 calcium flux, at 1 µM; hits give high values
# [4] = test system: TRPC4 beta (transient receptor potential cation channel C4), mouse; experiment: potentiation of DAMGO EC20 TRPC4 response – cell-based, Fluo-4, HEK293 TRPC4beta/mu-opioid, confirmation (AID 2555;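 active = primary screen hit whose calcium fluorescence ratio, in both repeats, exceeds the weak agonist control mean by 3 SD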); conditions: DAMGO EC20, Fluo-4 calcium flux, at 10 µM; hits give high values
# [5] = target: Short transient receptor potential channel 4 (Mus musculus) (UniProt Q9QUQ5); experiment: blockers of DAMGO-evoked TRPC4 calcium flux – cell-based, Fluo4, HEK293 TRPC4beta/mu-opioid, confirmation (AID 2636;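 active = calcium signal cut by more than 3 SD below the full-agonist control yet still positive, in both repeats and the earlier primary screen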); conditions: at 10 µM; hits give high values
# [6] = target: Short transient receptor potential channel 4 (Mus musculus) (UniProt Q9QUQ5); experiment: blockers of DAMGO-evoked TRPC4 calcium flux – cell-based, second round, Fluo4, HEK293 TRPC4beta/mu-opioid, 1 µM, confirmation (AID 2637;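 active = calcium signal ratio cut to more than 3 SD under the fully stimulated control mean yet still positive, in both repeats and the primary screen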); conditions: at 1 µM; hits give high values
# [7] = target: Short transient receptor potential channel 4 (Mus musculus) (UniProt Q9QUQ5); experiment: calcium entry via TRPC4 opening agents – cell-based, HEK293 TRPC4/mu-opioid, Fluo-4 calcium, dose response (AID 434937;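 active = primary screen activator hit with a dose response curve and TRPC4 channel activation at any tested dose; inactive = no activation, no dose response, or not a primary hit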)
# [8] = target: Short transient receptor potential channel 4 (Mus musculus) (UniProt Q9QUQ5); experiment: potentiation of DAMGO-evoked TRPC4 calcium signal – cell-based, HEK293 TRPC4/mu-opioid, Fluo-4 calcium, EC20 DAMGO, dose response (AID 434941;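 active = earlier screen potentiator hit that boosts the TRPC4 ion channel at some dose, with a dose response; inactive = no potentiation, no dose response, or not a prior hit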;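 note: calcium entry triggered by an EC20 dose of DAMGO at the co-expressed mu-opioid receptor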)
# [9] = target: Short transient receptor potential channel 4 (Mus musculus) (UniProt Q9QUQ5); experiment: block of DAMGO-driven TRPC4 calcium entry – cell-based, HEK293 TRPC4/mu-opioid, Fluo-4 calcium, dose response (AID 434942;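 active = primary screen inhibitor hit that blocks the TRPC4 channel at some tested dose, yielding a dose curve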)
# [10] = target: Short transient receptor potential channel 6 (Mus musculus) (UniProt Q61143); experiment: TRPC6 blockade by TRPC4 inhibitor hits – cell-based, HEK293, membrane potential dye, duplicate, selectivity assay for TRPC4 inhibitor project, confirmation (AID 434948;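 active = active in primary screen and both duplicates, each dropping signal beyond three positive-control SD with fluorescence still positive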); conditions: HEK293 TRPC6, membrane potential dye fluorescence, at 10 µM, stimulated with maximal-effect acetylcholine; hits give high values
# [11] = target: Short transient receptor potential channel 6 (Mus musculus) (UniProt Q61143); experiment: TRPC6 opening by TRPC4 activator hits – cell-based, HEK293, membrane potential dye, duplicate, selectivity assay for TRPC4 activator project, confirmation (AID 434950); conditions: HEK293 TRPC6, membrane potential fluorescence, at 10 µM; activation: hits give high values; outcome: activation
# [12] = target: Short transient receptor potential channel 6 (Mus musculus) (UniProt Q61143); experiment: positive modulators of mouse TRPC6 channel – HEK293 cells, membrane potential dye, duplicate, selectivity assay for TRPC4 potentiator project, confirmation (AID 434952;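 active = compound raising the membrane signal above positive-control mean plus 3 SD in both repeats, and a primary screen hit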); conditions: HEK293 TRPC6, membrane potential dye fluorescence, at 10 µM, maximal acetylcholine added after compound; hits give high values
# [13] = target: Short transient receptor potential channel 4 (Mus musculus) (UniProt Q9QUQ5); experiment: calcium flux activators in TRPC4/5HT1a cells, counter-screen for TRPC4 activator project, cell-based, second counter screen, HEK293 TRPC4/5HT1a, Fluo-4 (AID 434977;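 active = calcium signal rise above buffer-control mean plus 5 SD in both duplicates, and also a hit in the primary screen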); conditions: Fluo-4 calcium flux, at 10 µM; hits give high values
# [14] = serotonin-gated TRPC4 signal block – cell-based, second counter screen, HEK293 TRPC4/5HT1a, Fluo-4, counter-screen for TRPC4 inhibitor project, confirmation (AID 434978;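 active = primary screen active whose calcium signal fell more than 3 SD beyond the full-serotonin control mean in both duplicate plates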;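 note: serotonin given first at submaximal then at maximal dose after compound preincubation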); conditions: Fluo-4 calcium flux, at 10 µM, serotonin added to trigger calcium flux; hits give high values
# [15] = test system: TRPC4 (mouse), co-expressed with 5HT1a in HEK293; experiment: enhancement of serotonin-evoked TRPC4 response – cell-based, second counter screen, HEK293 TRPC4/5HT1a, Fluo-4, counter-screen for TRPC4 potentiator project, confirmation (AID 434979;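 active = signal rise over 3 SD above mean of control wells given weak agonist, in both repeats and first screen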); conditions: Fluo-4 calcium flux, at 10 µM, serotonin added at its EC20 dose; hits give high values
# [16] = nonspecific calcium rise without TRPC4 – cell-based, HEK293 mu-opioid receptor line, counter-screen for TRPC4 activator project, confirmation (AID 449723;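 active = hit in primary screen, with calcium signal over 5 SD above buffer well mean in both duplicates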;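 note: counter screen cells carry the mu-opioid receptor alone and lack TRPC4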); conditions: HEK293 mu-opioid cells, Fluo-4 calcium fluorescence, at 10 µM; hits give high values
# [17] = nonspecific potentiation of DAMGO calcium response – cell-based, HEK293 mu-opioid receptor line, counter-screen for TRPC4 allosteric potentiator project, confirmation (AID 449724;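 active = calcium signal rise more than 3 SD above the low-dose agonist control mean, in both duplicate plates and the primary screen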); conditions: HEK293 mu-opioid receptor cells, Fluo-4 calcium flux, at 10 µM, compound added before EC20 DAMGO stimulus; hits give high values
# [18] = parental CHO-K1 cell activation, no KCNQ2 – FluxOR thallium flux, duplicate, counter-screen for KCNQ2 potentiator project, confirmation (AID 2282;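 active = signal rise of at least 3 SD above the untreated control mean, in both duplicate wells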;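 note: counter screen of KCNQ2 potentiator hits so any rise reflects channel-independent effects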); conditions: parental CHO-K1 cells, FluxOR thallium flux fluorescence; at 10 µM; hits give high values; zero = vehicle mean+3SD, 100% = vehicle-minus-blank window
# [19] = target: Potassium voltage-gated channel subfamily KQT member 1 (Homo sapiens) (UniProt P51787); experiment: KCNQ1 activation in stable CHO cells – cell-based, FluxOR thallium flux, selectivity assay for KCNQ2 potentiator project, confirmation (AID 2283;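 active = fluorescence ratio rise of at least 3 SD of vehicle wells above their mean, in both replicate wells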); conditions: FluxOR thallium flux fluorescence, at 10 µM, hits give high values, beyond 3SD, as % of vehicle-control signal
# [20] = target: Potassium voltage-gated channel subfamily KQT member 2 (Rattus norvegicus) (UniProt O88943); experiment: KCNQ2 potassium channel activity enhancers – cell-based, CHO, FluxOR thallium flux, duplicate, confirmation (AID 2287;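 active = fluorescence ratio rising 3 SD or more over the vehicle control mean in both replicates, plus primary screen hit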;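 note: peak minus minimum thallium fluorescence divided by baseline after K/Tl stimulus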); conditions: CHO-KCNQ2 cells, FluxOR thallium flux fluorescence; at 10 µM; hits give high values
# Sequence of Potassium voltage-gated channel subfamily KQT member 2 (Rattus norvegicus) (O88943 whole entry, looked up): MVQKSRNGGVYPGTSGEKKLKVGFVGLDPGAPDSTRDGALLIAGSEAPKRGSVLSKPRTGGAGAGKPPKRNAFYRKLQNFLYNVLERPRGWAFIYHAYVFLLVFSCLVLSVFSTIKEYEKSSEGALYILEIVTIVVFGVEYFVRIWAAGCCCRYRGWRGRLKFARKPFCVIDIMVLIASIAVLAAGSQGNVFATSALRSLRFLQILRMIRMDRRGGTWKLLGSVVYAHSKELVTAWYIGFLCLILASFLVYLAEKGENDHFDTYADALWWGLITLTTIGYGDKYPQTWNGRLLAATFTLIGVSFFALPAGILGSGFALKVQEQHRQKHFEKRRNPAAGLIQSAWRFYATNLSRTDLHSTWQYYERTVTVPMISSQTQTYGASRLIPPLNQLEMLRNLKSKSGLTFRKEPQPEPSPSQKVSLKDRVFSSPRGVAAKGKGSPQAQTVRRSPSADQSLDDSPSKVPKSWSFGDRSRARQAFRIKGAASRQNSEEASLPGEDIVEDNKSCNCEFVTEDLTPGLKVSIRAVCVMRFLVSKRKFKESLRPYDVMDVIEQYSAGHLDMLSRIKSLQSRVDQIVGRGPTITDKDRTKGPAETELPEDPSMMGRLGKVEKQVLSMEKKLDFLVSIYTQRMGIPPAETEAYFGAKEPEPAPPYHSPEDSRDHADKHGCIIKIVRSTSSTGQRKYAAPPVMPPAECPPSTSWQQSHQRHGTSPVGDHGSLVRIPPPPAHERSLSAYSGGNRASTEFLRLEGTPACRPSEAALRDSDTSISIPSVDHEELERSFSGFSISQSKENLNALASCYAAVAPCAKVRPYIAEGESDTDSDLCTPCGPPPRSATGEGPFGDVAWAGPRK
# Sequence of Short transient receptor potential channel 4 (Mus musculus) (Q9QUQ5 whole entry, looked up): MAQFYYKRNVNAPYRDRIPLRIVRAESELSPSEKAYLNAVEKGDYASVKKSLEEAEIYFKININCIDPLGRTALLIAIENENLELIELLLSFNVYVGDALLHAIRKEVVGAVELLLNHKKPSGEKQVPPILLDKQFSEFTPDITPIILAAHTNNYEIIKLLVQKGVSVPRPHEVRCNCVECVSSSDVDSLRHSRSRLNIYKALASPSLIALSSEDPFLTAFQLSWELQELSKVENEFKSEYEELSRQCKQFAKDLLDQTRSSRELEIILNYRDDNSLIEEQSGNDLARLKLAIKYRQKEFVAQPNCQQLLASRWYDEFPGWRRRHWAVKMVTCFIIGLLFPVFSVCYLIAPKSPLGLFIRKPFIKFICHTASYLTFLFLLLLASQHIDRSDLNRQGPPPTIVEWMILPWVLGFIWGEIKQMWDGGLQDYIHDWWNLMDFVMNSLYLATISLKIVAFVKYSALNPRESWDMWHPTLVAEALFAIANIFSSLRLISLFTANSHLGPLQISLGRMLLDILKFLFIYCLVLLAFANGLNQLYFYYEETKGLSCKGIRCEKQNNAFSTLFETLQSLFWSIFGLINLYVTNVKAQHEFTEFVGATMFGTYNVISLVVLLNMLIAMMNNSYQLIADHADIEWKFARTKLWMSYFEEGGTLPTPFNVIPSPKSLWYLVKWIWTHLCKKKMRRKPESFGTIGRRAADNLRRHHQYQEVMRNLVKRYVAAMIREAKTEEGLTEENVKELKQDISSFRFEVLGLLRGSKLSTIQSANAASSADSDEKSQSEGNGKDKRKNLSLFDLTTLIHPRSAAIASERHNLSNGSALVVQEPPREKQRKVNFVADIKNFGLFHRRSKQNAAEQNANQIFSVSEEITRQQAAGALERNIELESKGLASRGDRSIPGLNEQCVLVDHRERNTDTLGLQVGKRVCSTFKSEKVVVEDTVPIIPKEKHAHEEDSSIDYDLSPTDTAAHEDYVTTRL
# Sequence of Short transient receptor potential channel 6 (Mus musculus) (Q61143 whole entry, looked up): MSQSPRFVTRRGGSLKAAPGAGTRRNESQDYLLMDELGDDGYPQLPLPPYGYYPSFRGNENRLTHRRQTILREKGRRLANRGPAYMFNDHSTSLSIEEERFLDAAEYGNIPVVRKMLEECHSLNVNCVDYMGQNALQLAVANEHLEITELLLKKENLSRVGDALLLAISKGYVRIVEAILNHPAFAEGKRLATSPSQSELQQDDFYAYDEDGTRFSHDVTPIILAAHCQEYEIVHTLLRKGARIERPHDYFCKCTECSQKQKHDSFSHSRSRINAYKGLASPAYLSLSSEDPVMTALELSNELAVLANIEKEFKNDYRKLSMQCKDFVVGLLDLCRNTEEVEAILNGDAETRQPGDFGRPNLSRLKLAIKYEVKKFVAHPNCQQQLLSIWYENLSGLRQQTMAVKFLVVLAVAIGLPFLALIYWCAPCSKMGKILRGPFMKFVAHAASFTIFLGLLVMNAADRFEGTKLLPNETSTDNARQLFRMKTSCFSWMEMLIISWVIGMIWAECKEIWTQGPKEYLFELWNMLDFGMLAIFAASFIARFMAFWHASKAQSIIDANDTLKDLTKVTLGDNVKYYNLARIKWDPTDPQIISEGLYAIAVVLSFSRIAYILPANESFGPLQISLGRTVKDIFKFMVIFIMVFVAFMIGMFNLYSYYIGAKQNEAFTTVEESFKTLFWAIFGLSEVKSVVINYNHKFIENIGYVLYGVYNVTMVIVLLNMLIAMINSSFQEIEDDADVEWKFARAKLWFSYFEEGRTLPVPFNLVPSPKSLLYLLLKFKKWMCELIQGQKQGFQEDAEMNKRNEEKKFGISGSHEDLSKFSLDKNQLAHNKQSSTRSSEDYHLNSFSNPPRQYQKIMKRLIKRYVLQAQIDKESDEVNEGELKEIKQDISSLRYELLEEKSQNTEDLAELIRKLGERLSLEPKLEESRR
# Sequence of Potassium voltage-gated channel subfamily KQT member 1 (Homo sapiens) (P51787 whole entry, looked up): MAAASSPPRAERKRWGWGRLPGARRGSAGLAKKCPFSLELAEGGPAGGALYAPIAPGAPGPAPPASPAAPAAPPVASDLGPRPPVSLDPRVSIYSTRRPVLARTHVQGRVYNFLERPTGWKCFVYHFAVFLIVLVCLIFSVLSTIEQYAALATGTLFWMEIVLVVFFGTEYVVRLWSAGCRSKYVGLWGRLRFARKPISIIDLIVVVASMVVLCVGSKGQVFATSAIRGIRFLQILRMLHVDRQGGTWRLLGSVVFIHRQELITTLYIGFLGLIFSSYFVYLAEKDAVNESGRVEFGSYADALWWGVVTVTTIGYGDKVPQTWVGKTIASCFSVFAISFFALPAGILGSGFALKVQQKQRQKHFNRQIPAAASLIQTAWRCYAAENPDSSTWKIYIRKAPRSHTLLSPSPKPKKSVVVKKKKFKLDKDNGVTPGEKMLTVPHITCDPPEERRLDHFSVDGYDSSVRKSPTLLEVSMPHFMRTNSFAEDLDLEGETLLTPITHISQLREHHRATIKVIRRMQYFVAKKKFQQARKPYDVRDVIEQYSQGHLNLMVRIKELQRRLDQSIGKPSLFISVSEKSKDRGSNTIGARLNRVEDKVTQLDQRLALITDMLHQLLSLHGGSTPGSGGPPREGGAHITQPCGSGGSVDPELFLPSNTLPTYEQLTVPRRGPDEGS
compound,measurement,setting,value
COc1cccc(OCC(=O)NC2CCCCC2)c1,outcome,[1],inactive
same,outcome,[2],inactive
same,outcome,[3],inactive
same,potentiation,[4],41% (active)
same,outcome,[5],inactive
same,outcome,[6],inactive
same,outcome,[7],inactive
same,outcome,[8],inactive
same,outcome,[9],inactive
same,outcome,[10],inactive
same,outcome,[11],inactive
same,outcome,[12],inactive
same,outcome,[13],inactive
same,outcome,[14],inactive
same,potentiation,[15],26.3% (active)
same,outcome,[16],inactive
same,outcome,[17],inactive
O=c1c2cc(Br)ccc2nc(-c2cccc(Cl)c2)n1O,activity increase over 3SD of controls,[18],-14.4%
same,activation over 3SD threshold,[19],68.1% (active)
same,"potentiation, less the hit threshold",[20],84.4% (active)
same,activation,[1],223% (active)
same,outcome,[2],inactive
same,outcome,[3],inactive
same,outcome,[4],inactive
same,outcome,[5],inactive
same,outcome,[6],inactive
same,outcome,[8],inactive
same,outcome,[9],inactive
same,outcome,[10],inactive
same,activation,[11],38.5% (active)
same,outcome,[12],inactive
same,activation,[13],63.4% (active)
same,outcome,[14],inactive
same,outcome,[15],inactive
same,activation,[16],20.3% (active)
same,outcome,[17],inactive
Fc1cc(F)c2nc(Nc3nc4c(F)cccc4s3)sc2c1,activity increase over 3SD of controls,[18],-5.6%
same,activation over 3SD threshold,[19],-15.7%
same,"potentiation, less the hit threshold",[20],20.5% (active)
Oc1ccc(-c2[nH]ncc2-c2ccc(Br)cc2)c(O)c1,outcome,[1],inactive
same,outcome,[2],inactive
same,outcome,[3],inactive
same,outcome,[4],inactive
same,outcome,[5],inactive
same,outcome,[6],inactive
same,outcome,[7],inactive
same,outcome,[8],inactive
same,outcome,[9],inactive
same,outcome,[10],inactive
same,outcome,[11],inactive
same,outcome,[12],inactive
same,outcome,[13],inactive
same,outcome,[14],inactive
same,outcome,[15],inactive
same,outcome,[16],inactive
same,outcome,[17],inactive
CCCC1=C(C(=O)OCC)C(c2cc(Cl)cc(OC)c2OCC(=O)OCC)NC(=O)N1 (configuration not stated),outcome,[1],inactive
same,outcome,[2],inactive
same,outcome,[3],inactive
same,potentiation,[4],22% (active)
same,outcome,[5],inactive
same,outcome,[6],inactive
same,outcome,[7],inactive
same,outcome,[8],inactive
same,outcome,[9],inactive
same,outcome,[10],inactive
same,outcome,[11],inactive
same,outcome,[12],inactive
same,outcome,[13],inactive
same,outcome,[14],inactive
same,potentiation,[15],5.72% (active)
same,outcome,[16],inactive
same,outcome,[17],inactive
CCOc1ccc(N=CNc2ccc(OCC)cc2)cc1,outcome,[1],inactive
same,outcome,[2],inactive
same,potentiation,[3],18% (active)
same,outcome,[4],inactive
same,outcome,[5],inactive
same,outcome,[6],inactive
same,outcome,[7],inactive
same,outcome,[8],inactive
same,outcome,[9],inactive
same,outcome,[10],inactive
same,outcome,[11],inactive
same,outcome,[12],inactive
same,outcome,[13],inactive
same,outcome,[14],inactive
same,potentiation,[15],23% (active)
same,outcome,[16],inactive
same,outcome,[17],inactive
CC(OC(=O)Cn1cnc2c1c(=O)n(C)c(=O)n2C)C(=O)Nc1ccc(Cl)cc1 (configuration not stated),outcome,[1],inactive
same,outcome,[2],inactive
same,outcome,[3],inactive
same,outcome,[4],inactive
same,outcome,[5],inactive
same,outcome,[6],inactive
same,outcome,[7],inactive
same,outcome,[8],inactive
same,outcome,[9],inactive
same,outcome,[10],inactive
same,outcome,[11],inactive
same,outcome,[12],inactive
same,outcome,[13],inactive
same,outcome,[14],inactive
same,outcome,[15],inactive
same,outcome,[16],inactive
same,outcome,[17],inactive
Cc1cc(C(=O)OCC(=O)Nc2ccc(F)c(F)c2)c(C)o1,activity increase over 3SD of controls,[18],-17.5%
same,activation over 3SD threshold,[19],-23.1%
same,"potentiation, less the hit threshold",[20],17.6% (active)
CCOC(=O)c1c(NC(=O)C2CCCO2)sc2c1CCC2 (configuration not stated),outcome,[1],inactive
same,outcome,[2],inactive
same,outcome,[3],inactive
same,potentiation,[4],40% (active)
same,outcome,[5],inactive
same,outcome,[6],inactive
same,outcome,[7],inactive
same,outcome,[8],inactive
same,outcome,[9],inactive
same,outcome,[10],inactive
same,outcome,[11],inactive
same,outcome,[12],inactive
same,outcome,[13],inactive
same,outcome,[14],inactive
same,potentiation,[15],47.8% (active)
same,outcome,[16],inactive
same,outcome,[17],inactive
